# Experimental data taken from PubChem BioAssay (NCATS).
# Records with an inconclusive call do not appear. The source made the active and inactive calls. Calls follow the shape of the dose curve; as a rule, active = well fitted curve in the direction sought with a large enough effect; inconclusive = small, poorly fitted or top-dose-only effect, or another doubt; inactive = no such curve, though single readings can be large; an effect the other way counts as inactive or inconclusive.
# What was measured:
# [1] = Quantitative High-Throughput drug screen in 47 multiple myeloma cell lines against the NCATS MIPE library collection: ARP1_JJKsccF8 cell viability assay (AID 1918928; also: nearly all actives have a fitted effect of over 40% in size; also: potency is read from the fitted curve at half-maximal effect)
# Summary of the method: (§1)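 Myeloma cells at 500 per well in 1536-well format treated with MIPE 4.0 library by pin transfer for 48 h at 37C, 5% CO2. Viability from ATP luminescence (CellTiter-Glo), normalized to DMSO (100%) and media-only (0%) wells.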
# [2] = Quantitative High-Throughput drug screen in 47 multiple myeloma cell lines against the NCATS MIPE library collection: ARD_JJKsccE7 cell viability assay (AID 1918929; also: potency is read from the fitted curve at half-maximal effect)
# Summary of the method: (§2)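 Inhibition of cell viability is measured here. Each line was plated at 500 cells per well, treated with MIPE 4.0 drugs, kept 48 hours at 37C, then assayed for ATP content by CellTiter-Glo luminescence.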
# [3] = Quantitative High-Throughput drug screen in 47 multiple myeloma cell lines against the NCATS MIPE library collection: Karpas620_DSMZ cell viability assay (AID 1918959); also: nearly all actives have a fitted effect of over 30% in size; also: potency is read from the fitted curve at half-maximal effect
# Summary of the method: (§3)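 Primary qHTS used for cherry-picking: cells at 500/well, library compounds for 48 h (37C, 5% CO2), luminescent ATP assay.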
# [4] = Quantitative High-Throughput drug screen in 47 multiple myeloma cell lines against the NCATS MIPE library collection: KMM1_JCRB cell viability assay (AID 1918960); also: nearly all actives have a fitted effect of over 30% in size; also: potency is read from the fitted curve at half-maximal effect
# Summary of the method: as §1
# [5] = Quantitative High-Throughput drug screen in 47 multiple myeloma cell lines against the NCATS MIPE library collection: JIM1_ECACC cell viability assay (AID 1918964; also: potency is read from the fitted curve at half-maximal effect)
# Summary of the method: as §2
# [6] = Quantitative High-Throughput drug screen in 47 multiple myeloma cell lines against the NCATS MIPE library collection: JJN3_DSMZ cell viability assay (AID 1918966; also: nearly all actives have a fitted effect of over 50% in size; also: potency is read from the fitted curve at half-maximal effect)
# Summary of the method: as §2
# [7] = Quantitative High-Throughput drug screen in 47 multiple myeloma cell lines against the NCATS MIPE library collection: H1112_PLB cell viability assay (AID 1918967; also: nearly all actives have a fitted effect of over 30% in size; also: potency is read from the fitted curve at half-maximal effect)
# Summary of the method: as §2
# [8] = Quantitative High-Throughput drug screen in 47 multiple myeloma cell lines against the NCATS MIPE library collection: Karpas25_ECACC cell viability assay (AID 1918968; also: nearly all actives have a fitted effect of over 35% in size; also: potency is read from the fitted curve at half-maximal effect)
# Summary of the method: as §2
# [9] = Quantitative High-Throughput drug screen in 47 multiple myeloma cell lines against the NCATS MIPE library collection: KMS27_JCRB cell viability assay (AID 1918970); also: nearly all actives have a fitted effect of over 30% in size; also: potency is read from the fitted curve at half-maximal effect
# Summary of the method: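 Each line is seeded at 500 cells per well and treated with library compounds for 48 hours under 37 °C, 5% CO2. CellTiter-Glo is then added for 5 min at room temperature before median relative luminescence is recorded.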
# [10] = Quantitative High-Throughput drug screen in 47 multiple myeloma cell lines against the NCATS MIPE library collection: KMS12BM_JCRB cell viability assay (AID 1918971); also: nearly all actives have a fitted effect of over 35% in size; also: potency is read from the fitted curve at half-maximal effect
# Summary of the method: (§4)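 We plated 500 myeloma cells per well, pinned in MIPE 4.0 compounds, and incubated for 48 hours at 37C. ATP was then quantified with CellTiter-Glo, with DMSO and media-only wells defining 100% and 0%.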
# [11] = Quantitative High-Throughput drug screen in 47 multiple myeloma cell lines against the NCATS MIPE library collection: MOLP8_DSMZ cell viability assay (AID 1918977); also: nearly all actives have a fitted effect of over 45% in size; also: potency is read from the fitted curve at half-maximal effect
# Summary of the method: (§5)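 Plated at 500 cells per well, myeloma lines received MIPE 4.0 compounds by pin tool. Following 48 h culture at 37 °C, CellTiter-Glo luminescence gave viability relative to DMSO and media-only controls.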
# [12] = Quantitative High-Throughput drug screen in 47 multiple myeloma cell lines against the NCATS MIPE library collection: NCIH929_DSMZ cell viability assay (AID 1918978); also: nearly all actives have a fitted effect of over 35% in size; also: potency is read from the fitted curve at half-maximal effect
# Summary of the method: as §5
# [13] = Quantitative High-Throughput drug screen in 47 multiple myeloma cell lines against the NCATS MIPE library collection: INA6_PLB cell viability assay (AID 1918965; also: nearly all actives have a fitted effect of over 55% in size; also: potency is read from the fitted curve at half-maximal effect)
# Summary of the method: as §4
# [14] = Quantitative High-Throughput drug screen in 47 multiple myeloma cell lines against the NCATS MIPE library collection: KMS12PE_JCRB cell viability assay (AID 1918972); also: nearly all actives have a fitted effect of over 30% in size; also: potency is read from the fitted curve at half-maximal effect
# Summary of the method: as §4
# [15] = Quantitative High-Throughput drug screen in 47 multiple myeloma cell lines against the NCATS MIPE library collection: KHM11_PLB cell viability assay (AID 1918962); also: nearly all actives have a fitted effect of over 35% in size; also: potency is read from the fitted curve at half-maximal effect
# Summary of the method: as §3
# [16] = Quantitative High-Throughput drug screen in 47 multiple myeloma cell lines against the NCATS MIPE library collection: KMS26_JCRB cell viability assay (AID 1918975); also: nearly all actives have a fitted effect of over 45% in size; also: potency is read from the fitted curve at half-maximal effect
# Summary of the method: as §4
# [17] = Quantitative High-Throughput drug screen in 47 multiple myeloma cell lines against the NCATS MIPE library collection: JIM3_ECACC cell viability assay (AID 1918963; also: nearly all actives have a fitted effect of over 35% in size; also: potency is read from the fitted curve at half-maximal effect)
# Summary of the method: as §3
# [18] = Quantitative High-Throughput drug screen in 47 multiple myeloma cell lines against the NCATS MIPE library collection: KMS21BM_JCRB cell viability assay (AID 1918974); details: ATP luminescence, 48 h; viability: at 45.8 µM (top of the series) unless noted; also: potency is read from the fitted curve at half-maximal effect
# Summary of the method: as §2
# [19] = Quantitative High-Throughput drug screen in 47 multiple myeloma cell lines against the NCATS MIPE library collection: KMS20_JCRB cell viability assay (AID 1918973); also: nearly all actives have a fitted effect of over 45% in size
# Summary of the method: as §2
# [20] = Quantitative High-Throughput drug screen in 47 multiple myeloma cell lines against the NCATS MIPE library collection: MMM1_PLB cell viability assay (AID 1918976)
# Summary of the method: as §5
Compound,Potency [1],Potency [2],Potency [3],Potency [4],Potency [5],Potency [6],Potency [7],Potency [8],Potency [9],Potency [10],Potency [11],Potency [12],Potency [13],Potency [14],Potency [15],Potency [16],Potency [17],Potency [18],Potency [19],Potency [20]
Cc1cn([C@H]2C[C@H](N=[N+]=[N-])[C@@H](CO)O2)c(=O)[nH]c1=O,inactive,inactive,inactive,inactive,inactive,5260 nM (active),23500 nM (active),26400 nM (active),5260 nM (active),inactive,inactive,23500 nM (active),–,–,–,–,–,–,–,–
CCOC(=O)c1ncn2c1CN(C)C(=O)c1cc(F)ccc1-2,16600 nM (active),inactive,inactive,inactive,inactive,–,inactive,inactive,–,5900 nM (active),–,inactive,inactive,inactive,–,–,–,–,–,–
NC(=O)NO,2960 nM (active),235 nM (active),3720 nM (active),235 nM (active),1660 nM (active),2350 nM (active),2960 nM (active),166 nM (active),743 nM (active),1480 nM (active),3320 nM (active),743 nM (active),166 nM (active),833 nM (active),2960 nM (active),1180 nM (active),–,–,–,–
CC1(C)O[C@H]2CC(=O)OC[C@]23[C@H]2CC[C@@]4(C)[C@H](c5ccoc5)OC(=O)[C@H]5O[C@]54[C@]2(C)C(=O)C[C@@H]13,inactive,inactive,–,inactive,inactive,–,inactive,inactive,inactive,inactive,inactive,inactive,–,inactive,inactive,inactive,inactive,inactive,–,–
C[C@@H]1CC(=O)NN=C1c1ccc(NN=C(C#N)C#N)cc1,23500 nM (active),inactive,inactive,inactive,inactive,20900 nM (active),20900 nM (active),18700 nM (active),inactive,18700 nM (active),26400 nM (active),20900 nM (active),18700 nM (active),inactive,–,–,20900 nM (active),–,–,–
CCc1cccc2c3c([nH]c12)C(CC)(CC(=O)O)OCC3 (centres undefined),inactive,inactive,–,inactive,–,–,inactive,–,inactive,–,–,inactive,inactive,inactive,inactive,inactive,–,–,–,–
CC(C)Cc1ccc(C(C)C(=O)O)cc1 (centres undefined),inactive,inactive,inactive,inactive,–,–,inactive,–,inactive,–,inactive,inactive,1620 nM (active),–,–,–,inactive,–,–,–
COc1cc2nc(N3CCN(C(=O)c4ccco4)CC3)nc(N)c2cc1OC,26400 nM (active),9350 nM (active),–,9350 nM (active),–,–,16600 nM (active),7430 nM (active),9350 nM (active),–,20900 nM (active),8330 nM (active),8330 nM (active),7430 nM (active),10500 nM (active),–,–,–,–,–
O=C(Nc1ccc([N+](=O)[O-])cc1Cl)c1cc(Cl)ccc1O,1660 nM (active),526 nM (active),–,235 nM (active),1050 nM (active),1870 nM (active),1320 nM (active),332 nM (active),935 nM (active),1480 nM (active),1660 nM (active),1050 nM (active),935 nM (active),469 nM (active),1320 nM (active),1870 nM (active),590 nM (active),1050 nM (active),–,–
CN1C2CCC1CC(OC(=O)C(CO)c1ccccc1)C2 (centres undefined),inactive,inactive,–,inactive,inactive,inactive,inactive,–,inactive,inactive,inactive,inactive,inactive,inactive,inactive,inactive,–,–,inactive,–
Cc1ccc(-c2cc(C(F)(F)F)nn2-c2ccc(S(N)(=O)=O)cc2)cc1,inactive,inactive,inactive,inactive,–,–,–,–,–,–,–,–,–,4180 nM (active),inactive,–,–,–,–,–
CC#C[C@]1(O)CC[C@H]2[C@@H]3CCC4=CC(=O)CCC4=C3[C@@H](c3ccc(N(C)C)cc3)C[C@@]21C,1050 nM (active),2640 nM (active),–,1050 nM (active),526 nM (active),1480 nM (active),743 nM (active),372 nM (active),264 nM (active),1180 nM (active),2350 nM (active),418 nM (active),662 nM (active),469 nM (active),1870 nM (active),4180 nM (active),–,–,–,4180 nM (active)
COC(=O)Nc1nc2ccc(C(=O)c3cccs3)cc2[nH]1,4.2 nM (active),1 nM (active),–,1 nM (active),1 nM (active),–,13.2 nM (active),–,–,2.6 nM (active),–,296 nM (active),1 nM (active),–,–,296 nM (active),1 nM (active),–,–,–
CC(C)C(=O)Nc1ccc([N+](=O)[O-])c(C(F)(F)F)c1,inactive,18700 nM (active),1050 nM (active),18700 nM (active),13200 nM (active),–,3320 nM (active),3320 nM (active),935 nM (active),inactive,–,1870 nM (active),6620 nM (active),13200 nM (active),6620 nM (active),8330 nM (active),8330 nM (active),–,–,–
